# Experimental data reported in PubChem BioAssay (NCATS).
# Inconclusive results are not listed. A call without a number means that no potency is given here. Activity calls are given as the source filed them. Unless noted, calls follow the shape of the dose curve; as a rule, active = well fitted inhibition curve with a large enough effect; inconclusive = small, poorly fitted or top-dose-only effect; inactive = no such curve, though single readings can be large or run the other way.
# Molecular target: Atrial natriuretic peptide receptor 1 (Homo sapiens) (UniProt P16066)
# Test: Natriuretic polypeptide receptor (hNpr1) antagonism - Pilot screen (AID 1347049; calls by dose curve;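 also: HEK293 cells with hNpr1 and GloSensor cGMP luciferase stimulated by 0.1 nM hNppA; agonist-evoked cGMP luminescence read 20 min after hNppA addition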)
# Conditions: hNpr1 cells, antagonist mode cGMP read-out; series mostly up to 57.5 µM
# Procedure, shortened: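 Cells expressing receptor plus cGMP biosensor are seeded and incubated overnight at 37C, then loaded with GloSensor reagent (2% final) at room temperature for 2 h. Library compounds go on for 30 min. A pre-read precedes agonist (hNppA, 0.1 nM final) and a 20-min readout.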
# Chain of Atrial natriuretic peptide receptor 1 (Homo sapiens) (P16066 whole entry, looked up): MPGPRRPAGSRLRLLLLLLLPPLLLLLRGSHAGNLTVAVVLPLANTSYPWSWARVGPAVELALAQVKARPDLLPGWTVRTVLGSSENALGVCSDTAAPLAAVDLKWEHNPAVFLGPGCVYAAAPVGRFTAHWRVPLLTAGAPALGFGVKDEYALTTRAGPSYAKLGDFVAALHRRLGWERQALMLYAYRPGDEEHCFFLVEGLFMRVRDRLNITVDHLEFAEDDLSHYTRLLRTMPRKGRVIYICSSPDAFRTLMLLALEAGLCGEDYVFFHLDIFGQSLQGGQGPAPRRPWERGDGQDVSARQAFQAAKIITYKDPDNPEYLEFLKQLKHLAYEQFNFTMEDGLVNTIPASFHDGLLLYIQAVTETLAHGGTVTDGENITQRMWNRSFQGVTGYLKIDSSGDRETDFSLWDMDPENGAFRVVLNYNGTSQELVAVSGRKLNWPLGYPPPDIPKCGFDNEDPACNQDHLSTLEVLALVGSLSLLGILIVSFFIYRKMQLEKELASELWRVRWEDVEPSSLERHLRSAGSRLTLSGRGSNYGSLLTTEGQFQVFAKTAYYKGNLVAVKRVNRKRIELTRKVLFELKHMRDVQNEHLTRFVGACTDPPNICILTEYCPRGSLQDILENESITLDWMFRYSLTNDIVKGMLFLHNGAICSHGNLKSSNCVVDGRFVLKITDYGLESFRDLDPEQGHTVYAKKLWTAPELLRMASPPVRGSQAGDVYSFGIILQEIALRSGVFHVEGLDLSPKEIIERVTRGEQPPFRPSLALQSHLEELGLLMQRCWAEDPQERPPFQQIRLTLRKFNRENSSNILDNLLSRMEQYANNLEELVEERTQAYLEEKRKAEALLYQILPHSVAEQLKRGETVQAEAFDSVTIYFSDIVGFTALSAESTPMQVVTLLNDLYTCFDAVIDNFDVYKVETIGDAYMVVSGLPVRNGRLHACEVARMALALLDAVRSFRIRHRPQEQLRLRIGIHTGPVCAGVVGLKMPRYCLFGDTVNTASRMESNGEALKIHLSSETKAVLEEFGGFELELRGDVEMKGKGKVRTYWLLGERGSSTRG
row,Compound,outcome
1,O=C1CCC(N2C(=O)c3ccccc3C2=O)C(=O)N1 (configuration not stated),inactive
2,CC(C[N+](C)(C)C)OC(N)=O (configuration not stated),inactive
3,CC(=O)Oc1ccccc1C(=O)O,inactive
4,NC[C@H](O)c1ccc(O)c(O)c1,inactive
5,NCCCC(N)(C(=O)O)C(F)F (configuration not stated),inactive
6,N[C@@H]1CONC1=O,inactive

# Molecular target: Atrial natriuretic peptide receptor 2 (Homo sapiens) (UniProt P20594)
# Test: Natriuretic polypeptide receptor (hNpr2) antagonism - Pilot subtype selectivity assay (AID 1347050; calls by dose curve; also: potency is read from the fitted curve at half-maximal effect)
# Conditions: NPR2-expressing cells, cGMP antagonist-mode read-out; series mostly up to 38.3 µM
# Procedure, shortened: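 Read-out: GloSensor luminescence (CCD imager), baseline vs post-stimulation. HEK293 cells expressing hNpr2; compounds pre-incubated 30-50 min at ambient temperature; hNppC 1 nM final, 20 min.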
# Chain of Atrial natriuretic peptide receptor 2 (Homo sapiens) (P20594 whole entry, looked up): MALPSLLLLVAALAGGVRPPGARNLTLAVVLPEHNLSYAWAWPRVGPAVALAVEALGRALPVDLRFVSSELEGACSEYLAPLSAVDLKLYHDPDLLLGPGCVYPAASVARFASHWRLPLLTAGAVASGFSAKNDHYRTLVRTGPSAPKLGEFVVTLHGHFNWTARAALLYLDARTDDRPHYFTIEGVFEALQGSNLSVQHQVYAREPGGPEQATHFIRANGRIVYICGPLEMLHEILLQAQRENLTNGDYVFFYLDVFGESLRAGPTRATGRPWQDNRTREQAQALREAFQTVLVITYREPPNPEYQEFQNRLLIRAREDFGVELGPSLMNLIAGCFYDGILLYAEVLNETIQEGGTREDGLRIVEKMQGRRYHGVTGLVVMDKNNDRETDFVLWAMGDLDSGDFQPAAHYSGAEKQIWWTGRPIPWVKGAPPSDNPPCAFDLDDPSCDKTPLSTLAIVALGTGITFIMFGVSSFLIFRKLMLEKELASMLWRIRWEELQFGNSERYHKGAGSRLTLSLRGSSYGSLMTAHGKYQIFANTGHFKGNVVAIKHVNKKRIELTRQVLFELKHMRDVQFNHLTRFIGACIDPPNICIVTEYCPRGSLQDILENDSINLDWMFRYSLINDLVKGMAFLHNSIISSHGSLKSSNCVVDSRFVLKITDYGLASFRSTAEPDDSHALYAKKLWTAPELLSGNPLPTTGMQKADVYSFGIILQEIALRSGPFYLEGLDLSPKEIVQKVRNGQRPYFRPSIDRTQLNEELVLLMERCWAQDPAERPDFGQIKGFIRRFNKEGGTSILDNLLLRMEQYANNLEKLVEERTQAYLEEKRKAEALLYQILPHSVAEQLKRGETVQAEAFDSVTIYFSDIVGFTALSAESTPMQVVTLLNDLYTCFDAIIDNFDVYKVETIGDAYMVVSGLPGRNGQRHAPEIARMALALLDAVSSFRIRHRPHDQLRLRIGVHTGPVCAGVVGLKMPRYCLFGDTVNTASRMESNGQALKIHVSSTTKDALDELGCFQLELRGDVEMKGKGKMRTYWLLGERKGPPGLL
row,Compound,Potency
1,O=C1CCC(N2C(=O)c3ccccc3C2=O)C(=O)N1 (configuration not stated),inactive
2,CCOC(=O)C1=C[C@]2(CC)CCCN3CCc4c(n1c1ccccc41)[C@@H]32,inactive
3,Cn1cnc([N+](=O)[O-])c1Sc1ncnc2nc[nH]c12,inactive
4,CCOC(=O)N1CCC(=C2c3ccc(Cl)cc3CCc3cccnc32)CC1,inactive
5,Oc1ccc(C2CNCCc3c2cc(O)c(O)c3Cl)cc1 (configuration not stated),inactive
6,Nc1ccc(S(=O)(=O)Nc2ccnn2-c2ccccc2)cc1,inactive
7,CCCCNc1cc(C(=O)O)cc(S(N)(=O)=O)c1Oc1ccccc1,inactive
8,O=c1[nH]cnc2[nH]ncc12,inactive
9,CC(C)(C)NCC(O)c1ccc(O)c(CO)c1 (configuration not stated),inactive
10,O=c1n(CCCN2CCN(c3cccc(Cl)c3)CC2)nc2ccccn12,inactive
11,O=C(O)COCCN1CCN(C(c2ccccc2)c2ccc(Cl)cc2)CC1 (configuration not stated),13.1 µM (active)
12,CCN(CC)CCCC(C)Nc1ccnc2cc(Cl)ccc12 (configuration not stated),inactive
13,CCn1cc(C(=O)O)c(=O)c2cc(F)c(N3CCNC(C)C3)c(F)c21 (configuration not stated),inactive
14,CC(C)NCC(O)COc1ccc(COCCOC(C)C)cc1 (configuration not stated),inactive
15,CCCC(CCC)C(=O)O,inactive
16,Nc1nc2c(ncn2COCCO)c(=O)[nH]1,inactive
17,O=NN(CCCl)C(=O)NCCCl,inactive
18,Cc1[nH]c(=O)c(C#N)cc1-c1ccncc1,inactive
19,NCCc1ccc(O)c(O)c1,inactive
20,CC(C[N+](C)(C)C)OC(N)=O (configuration not stated),inactive
21,Cc1ccc(N(CC2=NCCN2)c2cccc(O)c2)cc1,inactive
22,CC(=O)Oc1ccccc1C(=O)O,inactive
23,c1ccc([C@H]2CN3CCSC3=N2)cc1,inactive
24,NC[C@H](O)c1ccc(O)c(O)c1,inactive
25,NS(=O)(=O)c1cc2c(cc1Cl)NC=NS2(=O)=O,inactive
26,NCCCC(N)(C(=O)O)C(F)F (configuration not stated),inactive
27,N[C@@H]1CONC1=O,inactive
28,NNCCc1ccccc1,inactive
29,N=c1nc(N2CCCCC2)cc(N)n1O,inactive
30,O=C1CCc2cc(OCCCCc3nnnn3C3CCCCC3)ccc2N1,inactive

# Test system: not listed separately
# Test: NS1 protein of Zika virus - qHTS assay to identify small molecule inhibitors in human HEK 293 cells (AID 1347053); also: nearly all actives have a fitted effect of over 55% in size
# Conditions: HEK293 ZIKV MR766 infection, NS1 TR-FRET, 24 h; series mostly up to 46.1 µM
# Procedure, shortened: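 Compound-treated (1 h pre-infection) HEK 293 cells infected with ZIKV MR766, MOI = 0.5; after 24 h at 37 C, NS1 read by TR-FRET; data normalized to uninfected and infected controls.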
row,Compound,Potency
1,O=C1CCC(N2C(=O)c3ccccc3C2=O)C(=O)N1 (configuration not stated),inactive
2,CCOC(=O)C1=C[C@]2(CC)CCCN3CCc4c(n1c1ccccc41)[C@@H]32,inactive
3,Cn1cnc([N+](=O)[O-])c1Sc1ncnc2nc[nH]c12,inactive
4,CN1CCN(CCCN2c3ccccc3Sc3ccc(C(F)(F)F)cc32)CC1,inactive
5,CCOC(=O)N1CCC(=C2c3ccc(Cl)cc3CCc3cccnc32)CC1,inactive
6,Oc1ccc(C2CNCCc3c2cc(O)c(O)c3Cl)cc1 (configuration not stated),inactive
7,COc1ccc([C@@H]2CC(=O)c3c(O)cc(O[C@@H]4O[C@H](CO[C@@H]5O[C@@H](C)[C@H](O)[C@@H](O)[C@@H]5O)[C@@H](O)[C@H](O)[C@@H]4O)cc3O2)cc1O,inactive
8,Nc1ccc(S(=O)(=O)Nc2ccnn2-c2ccccc2)cc1,inactive
9,CCCCNc1cc(C(=O)O)cc(S(N)(=O)=O)c1Oc1ccccc1,inactive
10,O=c1[nH]cnc2[nH]ncc12,inactive
11,CC(C)(C)NCC(O)c1ccc(O)c(CO)c1 (configuration not stated),inactive
12,O=c1n(CCCN2CCN(c3cccc(Cl)c3)CC2)nc2ccccn12,inactive
13,O=C(O)COCCN1CCN(C(c2ccccc2)c2ccc(Cl)cc2)CC1 (configuration not stated),inactive
14,CCN(CC)CCCC(C)Nc1ccnc2cc(Cl)ccc12 (configuration not stated),inactive
15,CCn1cc(C(=O)O)c(=O)c2cc(F)c(N3CCNC(C)C3)c(F)c21 (configuration not stated),inactive
16,CC(C)NCC(O)COc1ccc(COCCOC(C)C)cc1 (configuration not stated),inactive
17,CCCC(CCC)C(=O)O,inactive
18,Nc1nc2c(ncn2COCCO)c(=O)[nH]1,inactive

row,Compound,Potency
1,Cc1cnc(NC(=O)C2=C(O)c3ccccc3S(=O)(=O)N2C)s1,inactive
2,O=NN(CCCl)C(=O)NCCCl,inactive
3,Cc1[nH]c(=O)c(C#N)cc1-c1ccncc1,inactive
4,NCCc1ccc(O)c(O)c1,inactive
5,CC(C[N+](C)(C)C)OC(N)=O (configuration not stated),inactive
6,Cc1ccc(N(CC2=NCCN2)c2cccc(O)c2)cc1,inactive
7,CC(=O)Oc1ccccc1C(=O)O,inactive
8,c1ccc([C@H]2CN3CCSC3=N2)cc1,inactive
9,NC[C@H](O)c1ccc(O)c(O)c1,inactive
10,NS(=O)(=O)c1cc2c(cc1Cl)NC=NS2(=O)=O,inactive
11,CC(C=CC1=C(C)CCCC1(C)C)=CC=CC(C)=CC(=O)O,inactive
12,NCCCC(N)(C(=O)O)C(F)F (configuration not stated),inactive
13,N[C@@H]1CONC1=O,inactive
14,CCOc1cc(N2CCC(O)CC2)ccc1Nc1ncc2c(n1)N(C)c1ccccc1C(=O)N2C,inactive
15,NNCCc1ccccc1,inactive
16,N=c1nc(N2CCCCC2)cc(N)n1O,inactive
17,O=C1CCc2cc(OCCCCc3nnnn3C3CCCCC3)ccc2N1,inactive
18,COc1cc(Oc2ccnc3cc(OC)c(OC)cc23)ccc1NC(=O)NC(C)c1nccs1 (configuration not stated),inactive
